Read-out in test [1]: Matrix Metallopeptidase 1 (MMP1), MMP1 (gene 4312)
As to the kind of experiment: BSK_BE3C_MMP1: BioMAP Diversity Plus: BE3C Assay for Matrix Metallopeptidase 1 (MMP1) Biomarker Activity (AID 2283024). Conditions: primary human bronchial epithelial cells; actives raise or lower the signal. Summed up:
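ELISA read-out of MMP1 in human lung bronchial epithelial primary cultures, 24 h post-dose; bidirectional curve fit vs DMSO baseline, gain or loss of signal scored.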

Test [2] is described as follows: BSK_3C_Vis: BioMAP Diversity Plus: 3C Assay for Morphology Visualization (AID 2283025).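 Further: fitted both ways so gain or loss versus DMSO counts.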 To be noted: primary human endothelial cells (HUVEC). In a few lines: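 HUVEC, 3C system; light microscopy of morphology at 24 h post-dose. Bidirectional fit vs DMSO baseline. Secondary readout, background-control function.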
Read-out in test [3]: Pselectin, SELP (gene 6403)
As to the kind of experiment: BSK_4H_Pselectin: BioMAP Diversity Plus: 4H Assay for Pselectin Biomarker Activity (AID 2283026). To be noted: primary human endothelial cells (HUVEC); actives raise or lower the signal. Summed up: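 HUVEC, 24 h chemical exposure; P-selectin read by ELISA. Bidirectional curve fit vs DMSO baseline; gain or loss of signal scored.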

Test [4] can be described thus: BSK_4H_SRB: Viability Assessment in the BioMAP Diversity Plus: 4H Assay (AID 2283027).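 Further: cells exposed to compound for 24 h before staining.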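 On AC50: curves fitted both ways versus DMSO so AC50 may be loss or gain.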 Conditions: primary human endothelial cells (HUVEC). In a few lines: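 Cytotoxicity readout: sulforhodamine B (0.1%) staining of total protein after 10% TCA fixation, measured at 560 nm in human umbilical vein endothelium at 24 h. DMSO set the baseline; fitting was bidirectional.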

Read-out in test [5]: Thrombomodulin, THBD (gene 7056)
As to the kind of experiment: BSK_3C_Thrombomodulin: BioMAP Diversity Plus: 3C Assay for Thrombomodulin Biomarker Activity (AID 2283029). To be noted: primary human endothelial cells (HUVEC); actives raise or lower the signal. Summed up: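 HUVEC, 3C conditions; compound 24 h; thrombomodulin by ELISA; bidirectional curve fit vs DMSO baseline; parallel SRB total-protein staining for cytotoxicity.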

Read-out in test [6]: Urokinase-type plasminogen activator receptor (uPAR), PLAUR (gene 5329)
As to the kind of experiment: BSK_4H_uPAR: BioMAP Diversity Plus: 4H Assay for Urokinase-type plasminogen activator receptor (uPAR) Biomarker Activity (AID 2283030). Conditions: primary human endothelial cells (HUVEC); actives raise or lower the signal. Summed up:
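Chemicals are dosed onto human vascular endothelial primary cells (umbilical vein). After 24 h, uPAR is read by ELISA. Gain or loss of signal is fitted relative to DMSO.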

Read-out in test [7]: Human Leukocyte Antigen - DR isotype (HLADR), HLA-DRA (gene 3122)
As to the kind of experiment: BSK_BE3C_HLADR: BioMAP Diversity Plus: BE3C Assay for Human Leukocyte Antigen - DR isotype (HLADR) Biomarker Activity (AID 2283032). To be noted: primary human bronchial epithelial cells; actives raise or lower the signal. Summed up: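 Primary human bronchial epithelial cells (BE3C); 24 h chemical exposure; HLA-DR by ELISA; bidirectional curve fit vs DMSO baseline.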

Read-out in test [8]: Vascular cell adhesion molecule 1 (VCAM1), VCAM1 (gene 7412)
As to the kind of experiment: BSK_4H_VCAM1: BioMAP Diversity Plus: 4H Assay for Vascular cell adhesion molecule 1 (VCAM1) Biomarker Activity (AID 2283033).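 On outcome: cell-surface VCAM-1 protein measured by ELISA.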 To be noted: primary human endothelial cells (HUVEC); actives raise or lower the signal. Summed up:
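HUVEC, 24 h post-dose; VCAM-1 by ELISA. Bidirectional curve fit vs DMSO baseline. Parallel SRB total-protein stain (0.1% SRB after 10% TCA fixation, 560 nm) for cytotoxicity.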

Read-out in test [9]: Interferon-gamma inducible Protein 10 (IP10), CXCL10 (gene 3627)
As to the kind of experiment: BSK_BE3C_IP10: BioMAP Diversity Plus: BE3C Assay for Interferon-gamma inducible Protein 10 (IP10) Biomarker Activity (AID 2283034). To be noted: primary human bronchial epithelial cells; actives raise or lower the signal. Summed up:
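ELISA readout of IP-10 in BE3C system: primary human bronchial epithelial cells, 24 h post-dosing; bidirectional curve fit vs DMSO baseline.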

Read-out in test [10]: Monokine induced gamma interferon (MIG), CXCL9 (gene 4283)
As to the kind of experiment: BSK_BE3C_MIG: BioMAP Diversity Plus: BE3C Assay for Monokine induced gamma interferon (MIG) Biomarker Activity (AID 2283035).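 On outcome: MIG protein measured by ELISA in BE3C cultures after 24 h of dosing.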 To be noted: primary human bronchial epithelial cells; actives raise or lower the signal. Summed up: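 hu bronchial epithelial 1° cells, 24 h cpd; MIG by ELISA; bidirectional fit, DMSO = baseline.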

Read-out in test [11]: Transforming growth factor beta 1 (TGFb1), TGFB1 (gene 7040)
As to the kind of experiment: BSK_BE3C_TGFb1: BioMAP Diversity Plus: BE3C Assay for Transforming growth factor beta 1 (TGFb1) Biomarker Activity (AID 2283036;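 on outcome: TGF-b1 protein level measured by ELISA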). Conditions: primary human bronchial epithelial cells; actives raise or lower the signal. Summed up:
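Read-out: ELISA for TGF-b1 in primary human bronchial epithelial cultures, 24 h post-dose. Bidirectional curve fitting vs DMSO control; gain or loss of signal both scored.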

Read-out in test [12]: Plasminogen activator inhibitor-1 (PAI1), SERPINE1 (gene 5054)
As to the kind of experiment: BSK_BE3C_PAI1: BioMAP Diversity Plus: BE3C Assay for Plasminogen activator inhibitor-1 (PAI1) Biomarker Activity (AID 2283037). Conditions: primary human bronchial epithelial cells; actives raise or lower the signal. Summed up: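 ELISA read-out of PAI-1 from human bronchial epithelial primary cells, 24 h post-dosing; bidirectional curve fit vs DMSO baseline, gain or loss of signal scored.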

Read-out in test [13]: urokinase plasminogen activator (uPA), PLAU (gene 5328)
As to the kind of experiment: BSK_BE3C_uPA: BioMAP Diversity Plus: BE3C Assay for urokinase plasminogen activator (uPA) Biomarker Activity (AID 2283038).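 On outcome: uPA protein level quantified by ELISA in cell cultures; uPA read one day after compound addition.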 To be noted: primary human bronchial epithelial cells; actives raise or lower the signal. In a few lines: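 Measured by ELISA: uPA from human primary bronchial epithelial cells 24 h after chemical treatment. Values derive from bidirectional curve fitting with DMSO serving as negative control. Total protein by SRB staining in parallel wells flagged overt cytotoxicity.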

Read-out in test [14]: Urokinase-type plasminogen activator receptor (uPAR), PLAUR (gene 5329)
As to the kind of experiment: BSK_BE3C_uPAR: BioMAP Diversity Plus: BE3C Assay for Urokinase-type plasminogen activator receptor (uPAR) Biomarker Activity (AID 2283039).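 On outcome: uPAR protein level measured by ELISA on the cells; cells exposed to compound for one day before measurement.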 To be noted: primary human bronchial epithelial cells; actives raise or lower the signal. In a few lines: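 ELISA readout of uPAR on human lung primary bronchial epithelial cells, 24 h post-dosing. Bidirectional curve fit relative to DMSO vehicle baseline; gain or loss of signal both scored.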

Read-out in test [15]: Interleukin-6 (IL6), IL6 (gene 3569)
As to the kind of experiment: BSK_CASM3C_IL6: BioMAP Diversity Plus: CASM3C Assay for Interleukin-6 (IL6) Biomarker Activity for (AID 2283040). Conditions: primary human coronary artery smooth muscle cells; actives raise or lower the signal.

Read-out in test [16]: Tissue plasminogen activator (tPA), PLAT (gene 5327)
As to the kind of experiment: BSK_BE3C_tPA: BioMAP Diversity Plus: BE3C Assay for Tissue plasminogen activator (tPA) Biomarker Activity (AID 2283041).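 Further: tPA level quantified by ELISA one day after compound addition.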 Conditions: primary human bronchial epithelial cells; actives raise or lower the signal. In a few lines:
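ELISA read-out of tPA on human primary bronchial epithelial cells, 24 h post-dosing; bidirectional fit vs DMSO negative control/baseline.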

Read-out in test [17]: Interleukin-8 (IL8), CXCL8 (gene 3576)
As to the kind of experiment: BSK_CASM3C_IL8: BioMAP Diversity Plus: CASM3C Assay for Interleukin-8 (IL8) Biomarker Activity (AID 2283042).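 Further: IL-8 protein level quantified by ELISA.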 To be noted: primary human coronary artery smooth muscle cells; actives raise or lower the signal.

Read-out in test [18]: Human Leukocyte Antigen - DR isotype (HLADR), HLA-DRA (gene 3122)
As to the kind of experiment: BSK_CASM3C_HLADR: BioMAP Diversity Plus: CASM3C Assay for Human Leukocyte Antigen - DR isotype (HLADR) Biomarker Activity (AID 2283043).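 Further: cell-surface HLA-DR protein level quantified by ELISA.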 To be noted: primary human coronary artery smooth muscle cells; actives raise or lower the signal.

Read-out in test [19]: Vascular endothelial growth factor receptor 2 (Homo sapiens) (UniProt P35968)
As to the kind of experiment: BSK_4H_VEGFRII: BioMAP Diversity Plus: 4H Assay for Vascular endothelial growth factor receptor 2 (VEGFR2) Biomarker Activity (AID 2283031).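 On AC50: cell-surface VEGFR2 protein level quantified by ELISA.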 Conditions: primary human endothelial cells (HUVEC); actives raise or lower the signal. Summed up:
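VEGFRII levels on human vascular endothelial primary cells were determined by ELISA at 24 hours post-dosing, with gain- or loss-of-signal fitted against DMSO controls.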

Activity calls are given as the source filed them. How the source made its calls: active means hit-call score of the fitted dose curve at least 0.9, where 1 is the maximum; inactive means score below 0.9.

As to `Nc1cccc2ccccc12`, the result in test [1], in test [2], in test [3], in test [4], in test [5] and in test [6] was inactive. Moreover, the result in test [7], in test [8], in test [10], in [11], in test [12] and in test [13] was inactive. Moreover, the outcome in [14], in test [15], in test [16], in [17] and in [18] was inactive. Moreover, the AC50 in [9] is 20 µM (active).

Turning to `ClC(Cl)=C(Cl)C(Cl)=C(Cl)Cl`, the half-maximal activity concentration (AC50) in test [1] is 20 µM (active); in [2] it was 37.5 µM (active); in test [3] it was 33.6 µM (active); in test [4] it was 34.2 µM (active); in [19], 31.1 µM (active); in test [7] it was 26.9 µM (active). For the same molecule, the AC50 was 34.8 µM (active) in test [8]; 31.5 µM (active) in test [9]; 20 µM (active) in test [12]; 20 µM (active) in test [13]; 3.97 µM (active) in [15]. Also, the outcome in [5], in test [10], in [11], in test [14], in test [16] and in [17] was inactive. In [18], the outcome was inactive.

`CCOP(=S)(OCC)Oc1nc(Cl)c(Cl)cc1Cl`: the result in test [1], in test [4], in test [5], in test [19], in test [7] and in [9] was inactive. Besides, the result in test [10], in test [11], in test [12], in test [13], in test [14] and in [15] was inactive. The outcome in test [17] and in test [18] was inactive. For the same molecule, the AC50 is 39 µM (active) in [2], 32 µM (active) in test [3] and 15.8 µM (active) in test [8].

Consider `CC(C)(C)CC(C)(C)c1ccc(O)cc1`, for which the concentration at half-maximal activity (AC50) is 33.7 µM (active) in [1]; 6.71 µM (active) in test [2]; 11.4 µM (active) in test [3]; 9.01 µM (active) in test [4]; 19.3 µM (active) in test [7]; 7.98 µM (active) in [8]. Also, the AC50 in test [9] was 16.6 µM (active); in test [10], 34.5 µM (active); in test [11], 14.7 µM (active); in [12], 30.9 µM (active); in [13], 26.6 µM (active); in test [14] it was 30 µM (active). The values for the AC50 in test [15], in test [17] and in test [18] were 12 µM (active), 30.3 µM (active) and 11.2 µM (active), respectively. Moreover, the result in test [5] and in test [19] was inactive.

Regarding `CC(C)(OO)c1ccccc1`, the result in test [1], in test [2], in test [3], in test [4], in test [5] and in test [19] was inactive. The result in test [7], in test [8], in test [9], in test [10], in [11] and in test [12] was inactive. Further, the result in [13], in [14], in test [15], in test [17] and in test [18] was inactive.

As for `BrCCBr`, the result in [1], in test [2], in test [3], in test [4], in test [5] and in [19] was inactive. In addition, the result in [7], in test [8], in [9], in test [10], in test [11] and in test [12] was inactive. Also, the result in [13], in test [14], in [15], in test [17] and in test [18] was inactive.
